Assay results published in PubChem BioAssay AID1671190 (National Center for Advancing Translational Sciences (NCATS), 2021).
The campaign covered roughly 580,000 compounds. About 6,100 (1.1%) were called active. Inconclusive results (about 15%) are left out. The full list was thinned out, with actives kept by preference. Values without a mark were called inactive. The call rests on the fitted dose curve; in most records, active means well fitted inhibition curve with a large enough effect; inconclusive means small, poorly fitted or top-dose-only effect, or another doubt; inactive means no such curve, though single readings can be large or run the other way.

molecular target: Polyunsaturated fatty acid lipoxygenase ALOX12 (Homo sapiens) (UniProt P18054); test: Primary qHTS assay for inhibitors of human arachidonate 12S-lipoxygenase (ALOX12): Round 2; details: purified 12hLO, xylenol orange hydroperoxide absorbance; series mostly up to 108 µM; activity change, negative = inhibition: at the top concentration
Method in brief: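 Purified human 12hLO (150 nM final) in 25 mM Hepes, 0.01% Triton X-100, pH 7.0 was preincubated 15 min at room temperature with compound. Then 40 uM arachidonic acid was added, 30 min. Hydroperoxide was read by Fe-XO absorbance ratio 573/405 nm.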
On the % scale 0 is the no-effect control and ±100 the full control effect; potency means the concentration at half of the fitted maximal effect.

Sequence of Polyunsaturated fatty acid lipoxygenase ALOX12 (Homo sapiens) (P18054 whole entry, looked up): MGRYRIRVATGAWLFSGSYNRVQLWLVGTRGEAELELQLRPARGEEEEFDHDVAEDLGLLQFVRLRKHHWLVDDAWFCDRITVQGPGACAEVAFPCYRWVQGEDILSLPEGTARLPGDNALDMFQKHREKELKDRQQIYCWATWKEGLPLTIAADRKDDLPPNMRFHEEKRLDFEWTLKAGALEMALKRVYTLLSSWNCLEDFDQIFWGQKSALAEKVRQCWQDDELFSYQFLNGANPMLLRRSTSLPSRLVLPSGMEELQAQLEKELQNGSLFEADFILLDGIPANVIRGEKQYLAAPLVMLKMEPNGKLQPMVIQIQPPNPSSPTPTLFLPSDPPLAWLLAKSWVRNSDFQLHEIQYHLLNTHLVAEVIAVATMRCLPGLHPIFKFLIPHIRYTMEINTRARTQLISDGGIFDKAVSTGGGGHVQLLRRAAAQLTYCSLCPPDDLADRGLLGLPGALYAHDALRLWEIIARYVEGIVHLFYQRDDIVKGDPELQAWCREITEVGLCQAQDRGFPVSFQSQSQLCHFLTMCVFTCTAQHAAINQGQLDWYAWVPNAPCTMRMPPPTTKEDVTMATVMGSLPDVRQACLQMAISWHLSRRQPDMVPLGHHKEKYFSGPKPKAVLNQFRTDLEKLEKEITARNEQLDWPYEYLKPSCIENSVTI

| SMILES | activity change, negative = inhibition | Potency |
| --- | --- | --- |
| COC(=O)Nc1ccc(S(=O)(=O)Nc2cc(OC)nc(OC)n2)cc1 | -27.3% | – |
| Cc1c(NC(=S)NC(=O)CCc2ccccc2)c(=O)n(-c2ccccc2)n1C | 0% | – |
| CCc1ccc(Nc2n[n+](-c3ccccc3)c(-c3cccc(Cl)c3Cl)s2)cc1 | – | 39.8 µM (active) |
| COc1cc(/C=C2/NC(=O)NC2=O)ccc1OCc1ccccc1F | 4.85% | – |
| CCOc1cc2cc(C(=O)c3cc(C)ccc3O)cnc2cc1OCC | -39.3% | – |
| CCN1C(=O)COc2ccc(NC(=O)c3cc(=O)c4cc(Cl)c(C)cc4o3)cc21 | 6.24% | – |
| Cc1cc(O)c(NC(=O)c2ccc(C)c([N+](=O)[O-])c2)cc1C | -1.24% | – |
| CCOC(=O)C1Cn2c(nc3c(c2=O)C(C)(CC)Cc2ccccc2-3)S1 (stereo not drawn) | 0% | – |
| COc1ccc(Nc2nc(-c3cccc(OC)c3OC)no2)cc1 | 63.4% | – |
| Clc1ccc2oc([C@H]3CCN(Cc4ccccc4)C3)nc2c1 | 4.32% [at 176 µM] | – |
| CCc1cccc(NC(=O)Nc2cn(CC(C)C)c(=O)c3ccccc23)c1 | -24.1% | – |
| COC(=O)c1ccccc1NS(=O)(=O)c1ccc2c(c1)CCCN2C(C)=O | -8% | – |
| O=C(c1ccc(C(F)(F)F)cc1)N1CCC([C@@H]2CNC[C@H]2CO)CC1 | – | 44.7 µM (active) |
| CC(C)(C)c1ccc(C(=O)NN=C2CCCCC2)cc1 | 48.6% | – |
| Cc1ccc2cc(C)c(Nc3cccc(C)c3C)nc2c1 | 0.82% | – |
| CCn1c(SCC(=O)Nc2sc(C)c(C)c2C#N)nnc1C1CC1 | -2.97% | – |
| CC(C)(C)c1ccc(C(=O)NCC(c2ccco2)S(=O)(=O)c2ccc(F)cc2)cc1 (stereo not drawn) | -22.1% | – |
| COc1ccc(-c2nnc(SC(=O)N3c4ccccc4Sc4ccccc43)o2)cc1 | – | 8.91 µM (active) |
| COc1ccccc1C(=O)N1CCCN(CCc2ccccc2)c2ccccc21 | -8.95% | – |
| Cc1ccc(S(=O)(=O)N2CCN(C(=O)c3cccs3)CC2)cc1 | -3.66% | – |
| CCC(C)C(NC(=O)NCc1ccc(C)cc1)C(=O)O (stereo not drawn) | -26.5% | – |

| SMILES | activity change, negative = inhibition | Potency |
| --- | --- | --- |
| COc1ccc(C2/C(=C(/O)c3ccc(OC(C)C)cc3)C(=O)C(=O)N2CCCN2CCOCC2)cc1 (stereo not drawn) | -14.3% | – |
| N#Cc1ccc(OCC(O)CNCCC2=CCCCC2)cc1 (stereo not drawn) | 5.82% | – |
| O=C(Nc1nc(-c2ccco2)c(-c2ccco2)s1)c1ccco1 | – | 31.6 µM (active) |
| Cc1ccc(NC2(C#N)C(=O)Nc3ccccc32)cc1 (stereo not drawn) | 0% | – |
| CC(C(=O)NC1CCS(=O)(=O)C1)N1C(=O)/C(=C/c2ccc(Cl)cc2)SC1=S (stereo not drawn) | – | 35.5 µM (active) |
| COc1ccc(-c2noc(C(=O)O)c2[C@@H](C)NS(=O)(=O)c2ccccc2)cc1 | 24.3% [at 176 µM] | – |
| CCCNC(=O)NNC(=O)c1cn(C)c2ccccc12 | -3.21% | – |
| N#CC1=C(N)OC2=C(C(=O)CCC2)C1c1ccc(-c2ccc(Cl)cc2Cl)o1 (stereo not drawn) | – | 28.2 µM (active) |
| O=C(c1ccc2c(c1)OCO2)N1CCC(n2c(=O)[nH]c3ccccc32)CC1 | -25.6% | – |
| Cc1ccc(Nc2nnc(SCC(=O)c3ccc(Cl)s3)s2)cc1C | 10.8% | – |
| CSc1ccccc1NC(=O)C(C)Nc1ccc2c(c1)CCN2C(C)=O (stereo not drawn) | -8.13% | – |
| CCOC(=O)c1cccc(NC(=O)c2cc(S(=O)(=O)N3CCCC(C)C3)cn2C)c1 (stereo not drawn) | -5.94% | – |
| CCN(CC)CCNc1ncnc2c1cnn2-c1cc(Cl)ccc1C | -27.4% | – |
| O=C(c1ccc(F)c(F)c1)N1CCC([C@@H]2CNC[C@H]2CO)CC1 | 9.14% | – |
| COc1ccc(C2=C(C)C(=NC(C)C34CC5CC(CC(C5)C3)C4)NS2(=O)=O)cc1 (stereo not drawn) | 1.75% | – |
| CCn1cc(C#N)c(=O)n(Cc2noc(-c3ccc(Cl)cc3)n2)c1=O | -30.4% | – |
| COc1cccc(-c2cn3c(n2)NCCC3)c1 | 37.1% | – |
| COC(=O)C1=C(C)N(Cc2ccccc2C(F)(F)F)C(=NCC2CC2)NC1c1cccc(Cl)c1 (stereo not drawn) | -22% | – |
| O=C(Cc1ccc(F)cc1)N1CCC(n2cc(-c3nc(-c4ccccc4)no3)nn2)CC1 | 2.49% | – |
| c1cc(CN2CCc3c(sc4ncnc(N5CCOCC5)c34)C2)ccn1 | 80.3% | – |
| Cc1csc2nc(COc3ccc(NC(=O)COc4ccccc4)cc3)cc(=O)n12 | -26.8% | – |

| SMILES | activity change, negative = inhibition | Potency |
| --- | --- | --- |
| CCc1nc(Nc2ccc3nccnc3c2)c2oc3ccccc3c2n1 | -5.11% | – |
| COc1ccccc1C(=O)OCc1ccc(F)cc1 | 1.27% | – |
| CC(C)Oc1c(Br)cc(Br)cc1/C=N/NC(N)=S | – | 35.5 µM (active) |
| COCCN1C(=O)C(=O)/C(=C(/O)c2ccc(S(=O)(=O)N3CCOCC3)cc2)C1c1ccc(OC)c(OC)c1 (stereo not drawn) | -19.4% | – |
| Cc1oc(-c2ccccc2)nc1C(=O)NCCCN1CCCC1=O | -42% | – |
| COc1cccc(NC(=O)C2C(c3ccccc3)C2(Cl)Cl)c1 (stereo not drawn) | – | 35.5 µM (active) |
| Cc1ccc(NS(=O)(=O)c2cccc(C(=O)N(C)C(C)c3nc4ccccc4s3)c2)cc1 (stereo not drawn) | -24.6% | – |
| CCOc1ccccc1NC(=O)C1CCN(S(=O)(=O)c2c(C)nn(C)c2C)CC1 | 24.8% | – |
| COC(=O)c1ccc(CNC(=O)Cn2cc(C)c(=O)[nH]c2=O)cc1 | -9.15% | – |
| CN1CCN(C(=O)CCCC(=O)O)CC1 | 15.9% | – |
| Cc1ccc(CN2CCN(C(=O)CCC[C@H]3NC[C@@H]4C[C@H]3CN(Cc3ccccc3)C4)CC2)cc1 | -13.9% | – |
| O=C1CCN(C(=O)C2CCN(C(=O)C3COc4ccccc4O3)CC2)CCCCCCN1 (stereo not drawn) | 54.9% | – |
| COC(=O)c1ccc2nc(-c3ccc(Cl)cc3)c(Cc3cccc(F)c3)n2c1 | – | 44.7 µM (active) |
| Cc1nc2cnc(N3CCNCC3)nc2n(CCc2ccccc2)c1=O | 0% | – |
| COc1cc(C2C(C(=O)c3ccc(C)o3)=C(O)C(=O)N2CCc2ccccc2)ccc1O (stereo not drawn) | – | 35.5 µM (active) |
| O=C(NC(Cc1ccccc1)C(=O)O)c1cccc(C(F)(F)F)c1 (stereo not drawn) | -18.9% | – |
| Cc1ccc(-c2noc([C@@H]3Cc4nc[nH]c4CN3C(=O)Nc3ccccc3)n2)cc1 | 11.7% [at 176 µM] | – |
| CC/C(=N/N=C(/CC)c1ccccc1)c1ccccc1 | -0.0612% | – |
| CC(C)(C)CC(C)(C)NCc1ccco1 | -13.7% | – |
| Cc1ccc2nc(N3C(=O)C(O)=C(C(=O)c4ccco4)C3c3cccc(O)c3)sc2c1 (stereo not drawn) | – | 25.1 µM (active) |
| CC(Sc1ccc(Cl)cc1)C(=O)NCCC(=O)N1CCCC1 (stereo not drawn) | -3.96% | – |
